# Measured values published in PubChem BioAssay AID743279 (National Center for Advancing Translational Sciences (NCATS), 2014).
# The whole screen tested about 360,000 compounds, of which about 17,000 (4.7%) were called active. Inconclusive results (about 5%) are left out. The list comes from a sample in which actives are over-represented; it also holds similar structures and randomly drawn compounds. Values without a mark were called inactive. Rule as the data show it: active = activity change below about -50%; inconclusive = mostly about -30% to -49%; inactive = weaker than that.
# Test: qHTS for Inhibitors of Inflammasome Signaling: IL-1-beta AlphaLISA Primary Screen
# Conditions: THP-1 LPS/ATP IL-1B secretion, 16 h; at 57.5 µM, active compounds read low
# From the text: Inflammasomes are a set of intracellular multi-protein complexes that enable autocatalytic activation of inflammatory caspases and drive the innate immune response to counter harmful agents. […] A qHTS assay, based on AlphaLISA technology, was developed to screen the Molecular Libraries Small Molecule Repository (MLSMR) to look for novel inflammasome inhibitors. The assay detects IL-1B using AlphaLISA anti-IL-1B acceptor and donor beads. A decreased emission signal, indicating reduced IL-1B secretion, is the desired outcome for this assay. NIH Chemical Genomics Center [NCGC] NIH Molecular Libraries Probe Centers Network [MLPCN] MLPCN Grant: MH095513 Assay Provider: Shyam Biswal Ph.D., Johns Hopkins University Immunity. 2012 Jul 27;37(1):85-95. PMID: 22819042 [2] Curr Pharm Des. 2012;18(16):2320-8. PMID: 22390695
# Three microliters containing 3000 THP-1 cells were dispensed into the wells of solid, white, tissue culture treated Greiner 1,536-well plates. Library compounds and positive control, Glyburide, were pin-transferred (23 nL) by a Kalypsys pin-tool equipped with a 1,536-pin array, resulting in final compound concentration ranges of 2.5 nM to 57.5 uM. After 1 hr of cell culture incubation (37 °C, 5% CO2), 1 microL of 1 microg/mL lipopolysaccharide (250 ng/mL, final) and 5 mM ATP (1.25 mM, final) were added to stimulate the cells. After 16 hr of cell culture incubation with the compounds, 1.5 uL of anti-IL-1B acceptor beads (6 ug/mL, final) and biotinylated antibody (0.6 nM, final) were added to the plate, followed by a 1 hr incubation at ambient temperature. To detect the secreted IL-1B, 1.5 uL of AlphaLISA SA-Donor beads (24 ug/mL, final) were added, followed by 30 min of incubation in the dark at ambient temperature. The AlphaLISA signal was read by a PerkinElmer EnVision plate reader with an ultrasensitive luminescence detector and 1536 Plate HTS AlphaScreen aperture (excitation of 680nm and emission of 615nm).
# % is scaled to controls: 0 for no effect and ±100 for the full control effect.
row,Structure (SMILES),activity change
1,CC(C)(CNCC(O)c1ccccc1)N1CCOCC1 (configuration not stated),-7.93%
2,Cc1ccc(N2CCN(c3ccc(C)cc3)C2c2ccccn2)cc1,-6.85%
3,CCOc1ccc(N(CC(=O)NCC2CCCO2)S(=O)(=O)c2ccc(C)cc2)cc1 (configuration not stated),7.07%
4,CC(=O)c1nc2ccccc2n1Cc1ccccc1,24.8%
5,CCOc1ccc(C(C)=O)cc1COC(=O)c1cnc(Cl)c(Cl)c1,-108% (active)
6,Cc1cccc(NC(=O)CSC(N)=O)c1C,-90.9% (active)
7,COc1cccc(-c2ccc3c(c2)N(Cc2ccccc2OC)C(=O)C(C)S3)c1 (configuration not stated),43.9%
8,CC(=O)c1ccc(S(=O)(=O)N(C)CCCC(=O)N(C)Cc2ccccc2F)cc1,-0.0792%
9,COc1ccc(CCNC(=O)c2cnc(Cl)c(Cl)c2)cc1,-107% (active)
10,OCCC#Cc1ccc(N2C(c3ccsc3)=Cc3ccc(F)cc3C2c2c[nH]c3ccccc23)cc1 (configuration not stated),-15.9%
11,CSCCC(NC(=O)c1ccc(Cl)cc1Cl)C(=O)NNC(=O)c1csc(N2CCOCC2)n1 (configuration not stated),-2.31%
12,O=S1(=O)CC(N2CCC(Cc3ccccc3)CC2)CN1Cc1ccccc1 (configuration not stated),21.9%
13,COc1ccc(-c2oc(/N=C/N3CCCC3)c(C#N)c2-c2ccc(OC)cc2)cc1,-12.8%
14,CCn1ncc(C2=NOC(C(=O)N3CCN(c4ccccc4)CC3)C2)c1C (configuration not stated),3.63%
15,COC(=O)C1(C(=O)OC)C[C@H](c2ccccc2)N(Cc2ccccc2OC)[C@@H]1c1ccccc1,12.2%
16,O=C(COc1ccc2ccccc2c1)N1CCN(C(=O)c2cccs2)CC1,-11.7%
17,O=C(c1cccs1)C1C(c2ccc(Br)cc2)NC(=S)NC1(O)C(F)(F)F (configuration not stated),-6.17%
18,O=C(O)CSc1c2c(nc3cc(C(=O)Nc4cccc(C(F)(F)F)c4)ccc13)CCCC2,-26.7%
19,CCCNC(=O)C1(C)CCCN(Cc2c(C)nn(-c3ccccc3)c2C)C1 (configuration not stated),0%
20,CN(C)CCNc1ccc(-c2n[nH]c(=O)c3ccccc23)cc1[N+](=O)[O-],-56.7% (active)
21,CC(NC(=O)COc1cccnc1[N+](=O)[O-])c1ccc(Cl)cc1Cl (configuration not stated),-26%
22,COCCNC(=O)CSc1nc(N)c(NC(=O)c2ccco2)c(=O)[nH]1,0.73%
23,C/C=C/c1ccc(OCC(O)CN2CCCCCCC2)c(OC)c1 (configuration not stated),-53.6% (active)
24,CC1C(=O)N(Cc2cn(Cc3ccco3)nn2)CCS(=O)(=O)N1Cc1ccc(-c2cccc(CO)c2)cc1 (configuration not stated),-17.1%
25,COc1ccc(C(O)C(O)(C(=O)OC(C)C)c2ccc(C)cc2)cc1 (configuration not stated),-21%
26,CCCn1nnnc1NC(=O)COc1ccc(Cl)cc1C,-5.09%
27,COc1ccc(C(=O)C2CCCN(Cc3ccc4nonc4c3)C2)c(C)c1 (configuration not stated),-3.49%
